Experimental findings from PubChem BioAssay (EPA / NIEHS) are described below.

Inconclusive results are not listed. Active and inactive are the calls of the source. How the source made its calls, unless noted: active means hit-call score of the fitted dose curve at least 0.9, where 1 is the maximum; inactive means score below 0.9.

Assay [1] can be described thus: BSK_3C_VCAM1: BioMAP Diversity Plus: 3C Assay for Vascular cell adhesion molecule 1 (VCAM1) Biomarker Activity (AID 2282999). The conditions noted are these: BioMAP 3C HUVEC, VCAM1 ELISA, cytokine-stimulated; actives raise or lower the signal. The method in brief: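 Activity fitted in both directions relative to DMSO, with ELISA measurement of the surface marker on primary HUVEC (3C) at 24 h post-treatment; parallel SRB staining (0.1% SRB, TCA-fixed, 560 nm) flagged overt cytotoxicity.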
A general note: An ELISA detects its analyte on a solid surface through an enzyme-linked reagent.

Assay [2] can be described thus: BSK_4H_Eotaxin3: BioMAP Diversity Plus: 4H Assay for Eotaxin 3 Biomarker Activity (AID 2283000).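 On outcome: CCL26 protein level quantified by ELISA in parallel with SRB cytotoxicity check.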 The conditions noted are these: primary human endothelial cells (HUVEC); actives raise or lower the signal. The method in brief: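 Endothelial primary cells (human umbilical vein) exposed to compound for 24 h. ELISA detection of Eotaxin-3.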
For assay [3], the target named is human Peroxisome Proliferator-activated Receptor delta (PPARd), PPARD (gene 5467) (UniProt Q03181). In words: ATG_PPARd_TRANS: Attagene TRANS-FACTORIAL HepG2 Assay for human Peroxisome Proliferator-activated Receptor delta (PPARd) (AID 2283002; active means hit-call score of the fitted dose curve at least 0.9, where 1 is the maximum). The method in brief: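 Transient HepG2 transfection (multiple GAL4-UAS RTUs, chimeric receptor-Gal4); 24 h dosing; total RNA → oligo(dT) RT → PCR → 6-FAM primer extension → HpaI cut → CE. Positive direction vs DMSO.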
human Peroxisome Proliferator-activated Receptor delta (PPARd), PPARD (gene 5467), sequence (Q03181 whole entry, looked up, the tested form may be a part): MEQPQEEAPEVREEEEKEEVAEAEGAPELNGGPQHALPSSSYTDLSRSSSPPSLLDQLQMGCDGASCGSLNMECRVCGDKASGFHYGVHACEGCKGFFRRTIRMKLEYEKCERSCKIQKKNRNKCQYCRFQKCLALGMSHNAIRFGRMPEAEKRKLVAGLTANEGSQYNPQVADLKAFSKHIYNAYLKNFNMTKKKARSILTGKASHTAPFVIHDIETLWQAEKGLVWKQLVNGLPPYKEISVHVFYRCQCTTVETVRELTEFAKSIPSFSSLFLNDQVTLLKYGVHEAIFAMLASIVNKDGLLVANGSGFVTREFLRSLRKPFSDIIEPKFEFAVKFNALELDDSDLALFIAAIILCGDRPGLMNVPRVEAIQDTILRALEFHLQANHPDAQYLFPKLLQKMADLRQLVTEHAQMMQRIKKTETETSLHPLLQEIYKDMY

Read-out in assay [4]: Intercellular Adhesion Molecule 1 (ICAM1), ICAM1 (gene 3383)
The assay is described as follows: BSK_3C_ICAM1: BioMAP Diversity Plus: 3C Assay for Intercellular Adhesion Molecule 1 (ICAM1) Biomarker Activity (AID 2283003). The conditions noted are these: primary human endothelial cells (HUVEC); actives raise or lower the signal. The method in brief: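 Using DMSO as baseline, bidirectional curve fitting was applied to ICAM-1 ELISA signals from HUVEC in the 3C system, measured 24 h after compound addition.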

Assay [5] in a line: BSK_3C_Proliferation: Cell Proliferation Assessment in the BioMAP Diversity Plus: 3C Assay (AID 2283006).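 On AC50: potency may reflect either rise or fall in cell number versus DMSO.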 The conditions noted are these: primary human endothelial cells (HUVEC). An outline of the steps:
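Measured here: sulforhodamine B (0.1%) staining of TCA-fixed sub-confluent umbilical vein endothelial cultures 48 h post-dosing, absorbance 560 nm. DMSO served as negative control and baseline; both signal gain and loss were modelled.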

The target in assay [6] is Peroxisome proliferator-activated receptor gamma (Homo sapiens) (UniProt P37231). The assay is described as follows: ATG_PPARg_TRANS: Attagene TRANS-FACTORIAL HepG2 Assay for human Peroxisome Proliferator-activated Receptor-gamma (PPARg) (AID 2283007; active means hit-call score of the fitted dose curve at least 0.9, where 1 is the maximum). The method in brief: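 Chimeric NR-Gal4 transactivation is measured in transiently transfected HepG2 cells by reporter mRNA induction at 24 h. Detection uses RT-PCR with fluorescent labelling and capillary electrophoresis; DMSO defines baseline.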
Peroxisome proliferator-activated receptor gamma (Homo sapiens), sequence (P37231 whole entry, looked up, the tested form may be a part): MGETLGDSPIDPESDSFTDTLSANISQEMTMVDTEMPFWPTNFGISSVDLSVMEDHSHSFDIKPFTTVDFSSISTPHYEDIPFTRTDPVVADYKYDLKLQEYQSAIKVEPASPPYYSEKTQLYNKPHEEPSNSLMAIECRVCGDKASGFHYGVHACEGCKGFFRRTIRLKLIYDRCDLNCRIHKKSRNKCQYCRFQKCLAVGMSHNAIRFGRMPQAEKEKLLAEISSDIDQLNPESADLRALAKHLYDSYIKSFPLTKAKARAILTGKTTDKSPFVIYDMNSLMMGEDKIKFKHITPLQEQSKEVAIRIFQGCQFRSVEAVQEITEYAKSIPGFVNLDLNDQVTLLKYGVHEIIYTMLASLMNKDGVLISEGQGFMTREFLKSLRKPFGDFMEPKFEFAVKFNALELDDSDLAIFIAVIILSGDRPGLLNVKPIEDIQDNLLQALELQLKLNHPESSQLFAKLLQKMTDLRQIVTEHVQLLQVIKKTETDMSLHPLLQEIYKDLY

Assay [7] concerns the target Nuclear receptor subfamily 1 group I member 2 (Homo sapiens) (UniProt O75469). In words: ATG_PXR_TRANS: Attagene TRANS-FACTORIAL HepG2 Assay for human Pregnane X Receptor (PXR) (AID 2283008; active means hit-call score of the fitted dose curve at least 0.9, where 1 is the maximum). The method in brief:
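Multiplexed TRANS reporter panel in HepG2; this component tracks PXR-Gal4-driven reporter mRNA after 24 h dosing, measured by RT-PCR with capillary electrophoresis fluorescence, fitted against DMSO.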

Assay [8] concerns the target human RAR-related Orphan Receptor beta (RORb), RORB (gene 6096) (UniProt Q92753). In words: ATG_RORb_TRANS: Attagene TRANS-FACTORIAL HepG2 Assay for human RAR-related Orphan Receptor beta (RORb) (AID 2283010; active means hit-call score of the fitted dose curve at least 0.9, where 1 is the maximum). An outline of the steps: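 Multiplexed transcription-factor reporter assay: HepG2 cells transiently carrying NR-Gal4/GAL4-UAS constructs, 24 h treatment, mRNA quantified by RT-PCR plus capillary electrophoresis fluorescence; activity scored as induction over DMSO.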

Assay [9] addresses human RAR-related Orphan Receptor gamma (RORg), RORC (gene 6097) (UniProt P51449). In words: ATG_RORg_TRANS: Attagene TRANS-FACTORIAL HepG2 Assay for human RAR-related Orphan Receptor gamma (RORg) (AID 2283011; active means hit-call score of the fitted dose curve at least 0.9, where 1 is the maximum). An outline of the steps:
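Activity is scored as increase in GAL4-UAS reporter mRNA over DMSO, detected by fluorescent RT-PCR and capillary electrophoresis in HepG2 cells transiently expressing a RORg-Gal4 chimera, 24 h after dosing.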

For assay [10], the target named is Retinoic acid receptor RXR-alpha (Homo sapiens) (UniProt P19793). The assay is described as follows: ATG_RXRa_TRANS: Attagene TRANS-FACTORIAL HepG2 Assay for human Retinoid X Receptor alpha (RXRa) (AID 2283012; active means hit-call score of the fitted dose curve at least 0.9, where 1 is the maximum). The method in brief: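 Chimeric NR-GAL4 trans-activation in HepG2, 24 h treatment; reporter transcripts quantified by fluorescence on capillary electrophoresis, analysed for upward change from DMSO.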
Retinoic acid receptor RXR-alpha (Homo sapiens), sequence (P19793 whole entry, looked up, the tested form may be a part): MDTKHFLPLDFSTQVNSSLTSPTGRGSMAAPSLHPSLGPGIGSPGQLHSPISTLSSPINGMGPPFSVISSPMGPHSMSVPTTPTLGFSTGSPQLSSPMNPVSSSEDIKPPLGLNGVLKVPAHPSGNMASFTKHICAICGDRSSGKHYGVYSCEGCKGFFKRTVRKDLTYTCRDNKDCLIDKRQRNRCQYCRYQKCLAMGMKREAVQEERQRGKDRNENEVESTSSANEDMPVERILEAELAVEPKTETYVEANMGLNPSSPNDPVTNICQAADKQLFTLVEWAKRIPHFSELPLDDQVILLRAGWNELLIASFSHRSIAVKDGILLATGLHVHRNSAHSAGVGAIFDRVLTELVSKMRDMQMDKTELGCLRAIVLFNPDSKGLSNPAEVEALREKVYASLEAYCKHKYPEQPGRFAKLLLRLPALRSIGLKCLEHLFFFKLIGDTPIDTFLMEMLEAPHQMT

Assay [11] deals with human Retinoid X Receptor beta (RXRb), RXRB (gene 6257) (UniProt P28702). The assay is described as follows: ATG_RXRb_TRANS: Attagene TRANS-FACTORIAL HepG2 Assay for human Retinoid X Receptor beta (RXRb) (AID 2283013; active means hit-call score of the fitted dose curve at least 0.9, where 1 is the maximum). The method in brief:
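After a 24 h incubation with test chemical, transfected HepG2 cells carrying NR-Gal4 fusions and GAL4-UAS reporter transcription units yield RNA whose reporter cDNA is FAM-labelled, HpaI-cut and sized by capillary electrophoresis; increases over DMSO are scored.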

Assay [12] has as its target human Thyroid Receptor alpha (THRa1), THRA (gene 7067) (UniProt P10827). The assay is described as follows: ATG_THRa1_TRANS: Attagene TRANS-FACTORIAL HepG2 Assay for human Thyroid Receptor alpha (THRa1) (AID 2283014; active means hit-call score of the fitted dose curve at least 0.9, where 1 is the maximum). The method in brief: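 First, HepG2 cells receive multiple GAL4-UAS reporter units and the chimeric receptor. They are then dosed for 24 h, after which RNA is reverse-transcribed, amplified, labelled, HpaI-cut and sized by capillary electrophoresis; gain relative to DMSO is scored.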

Read-out in assay [13]: E-selectin (Homo sapiens) (UniProt P16581)
In words: BSK_3C_Eselectin: BioMAP Diversity Plus: 3C Assay for Eselectin Biomarker Activity (AID 2283015).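 On outcome: cell surface E-selectin protein quantified by ELISA 24 h after dosing.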 The conditions noted are these: primary human endothelial cells (HUVEC); actives raise or lower the signal. The method in brief: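 Human vascular endothelium from umbilical vein is exposed to test chemicals for 24 h. E-selectin levels are read by ELISA and compared with DMSO controls.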

Read-out in assay [14]: Interleukin-1 alpha (IL1a), IL1A (gene 3552)
The assay is described as follows: BSK_BE3C_IL1a: BioMAP Diversity Plus: BE3C Assay for Interleukin-1 alpha (IL1a) Biomarker Activity (AID 2283016). The conditions noted are these: primary human bronchial epithelial cells; actives raise or lower the signal. An outline of the steps:
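Measured in human lung primary bronchial epithelial cells: IL-1a by ELISA at 24 h after dosing, with bidirectional fitting against DMSO.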

Read-out in assay [15]: Monocyte Chemoattractant Protein-1 (MCP1), CCL2 (gene 6347)
In words: BSK_4H_MCP1: BioMAP Diversity Plus: 4H Assay for Monocyte Chemoattractant Protein-1 (MCP1) Biomarker Activity (AID 2283018). The conditions noted are these: primary human endothelial cells (HUVEC); actives raise or lower the signal. The method in brief: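 Primary human umbilical vein endothelium is exposed to chemical for 24 h before MCP-1 is assayed by ELISA. Concentration-response fitted bidirectionally relative to DMSO.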

Assay [16] deals with human Peroxisome Proliferator-activated Receptor alpha (PPARa), PPARA (gene 5465) (UniProt Q07869). In words: ATG_PPARa_TRANS: Attagene TRANS-FACTORIAL HepG2 Assay for human Peroxisome Proliferator-activated Receptor alpha (PPARa) (AID 2283001; active means hit-call score of the fitted dose curve at least 0.9, where 1 is the maximum). An outline of the steps:
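Transfected HepG2 cells treated with test chemical for 24 h. RNA isolated, reverse-transcribed with oligo(dT), PCR-amplified, FAM-labelled and HpaI-digested. Fragments sized by capillary electrophoresis; gain-of-signal fit relative to DMSO.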

Read-out in assay [17]: Monocyte Chemoattractant Protein-1 (MCP1), CCL2 (gene 6347)
In words: BSK_3C_MCP1: BioMAP Diversity Plus: 3C Assay for Monocyte Chemoattractant Protein-1 (MCP1) Biomarker Activity (AID 2283017). The conditions noted are these: primary human endothelial cells (HUVEC); actives raise or lower the signal. The method in brief: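 Endothelial cells from human umbilical vein are dosed with chemical, cultured 24 h, then assayed for MCP-1 by ELISA; both increases and decreases are modelled against DMSO controls.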

Assay [18] addresses human Retinoic Acid Receptor beta (RARb), RARB (gene 5915) (UniProt P10826). In words: ATG_RARb_TRANS: Attagene TRANS-FACTORIAL HepG2 Assay for human Retinoic Acid Receptor beta (AID 2283004; active means hit-call score of the fitted dose curve at least 0.9, where 1 is the maximum). An outline of the steps: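 HepG2, transient MRTU transfection, NR–Gal4 chimera, 24 h treatment; RT-PCR plus CE fluorescence detection of reporter mRNA; gain of signal vs DMSO.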
Assay [19] has as its target Retinoic acid receptor alpha (Homo sapiens) (UniProt P10276). The assay is described as follows: ATG_RARa_TRANS: Attagene TRANS-FACTORIAL HepG2 Assay for human Retinoic Acid Receptor alpha (RARa) (AID 2283005; active means hit-call score of the fitted dose curve at least 0.9, where 1 is the maximum;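 further: potency for increased reporter signal meaning RARa activation over DMSO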). The method in brief: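 Reporter transcripts, measured by RT-PCR with fluorescent labeling and capillary electrophoresis after 24 h dosing, reflect activity of an exogenous human RARa–GAL4 fusion in transiently transfected HepG2. Fitted for increase relative to DMSO.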

In assay [20] the target is human Retinoic Acid Receptor gamma (RARg), RARG (gene 5916) (UniProt P13631). In words: ATG_RARg_TRANS: Attagene TRANS-FACTORIAL HepG2 Assay for human Retinoic Acid Receptor gamma (RARg) (AID 2283009; active means hit-call score of the fitted dose curve at least 0.9, where 1 is the maximum). An outline of the steps:
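Gain-of-signal relative to DMSO is reported from fluorescent capillary electrophoresis of RT-PCR reporter products. These came from HepG2 cells expressing transfected RARg-GAL4 chimeras with UAS reporters, harvested 24 h after dosing.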

E-selectin (Homo sapiens), sequence (P16581 whole entry, looked up): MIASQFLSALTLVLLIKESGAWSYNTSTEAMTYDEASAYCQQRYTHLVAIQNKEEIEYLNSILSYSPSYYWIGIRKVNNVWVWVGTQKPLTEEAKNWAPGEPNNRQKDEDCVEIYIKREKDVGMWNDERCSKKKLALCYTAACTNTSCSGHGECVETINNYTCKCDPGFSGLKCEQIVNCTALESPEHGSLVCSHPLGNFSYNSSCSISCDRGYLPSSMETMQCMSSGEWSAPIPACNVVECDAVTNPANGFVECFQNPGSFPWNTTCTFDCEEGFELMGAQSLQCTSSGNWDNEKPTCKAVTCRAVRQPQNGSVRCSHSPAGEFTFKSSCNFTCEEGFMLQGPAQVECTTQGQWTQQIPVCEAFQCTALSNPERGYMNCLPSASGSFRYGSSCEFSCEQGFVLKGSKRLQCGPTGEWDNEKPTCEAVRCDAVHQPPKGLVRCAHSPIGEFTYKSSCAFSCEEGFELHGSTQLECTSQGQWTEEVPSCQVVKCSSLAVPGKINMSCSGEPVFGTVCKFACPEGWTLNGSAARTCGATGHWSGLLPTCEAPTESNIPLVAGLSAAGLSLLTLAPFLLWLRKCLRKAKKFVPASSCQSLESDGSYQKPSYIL
human Thyroid Receptor alpha (THRa1), THRA (gene 7067), sequence (P10827 whole entry, looked up, the tested form may be a part): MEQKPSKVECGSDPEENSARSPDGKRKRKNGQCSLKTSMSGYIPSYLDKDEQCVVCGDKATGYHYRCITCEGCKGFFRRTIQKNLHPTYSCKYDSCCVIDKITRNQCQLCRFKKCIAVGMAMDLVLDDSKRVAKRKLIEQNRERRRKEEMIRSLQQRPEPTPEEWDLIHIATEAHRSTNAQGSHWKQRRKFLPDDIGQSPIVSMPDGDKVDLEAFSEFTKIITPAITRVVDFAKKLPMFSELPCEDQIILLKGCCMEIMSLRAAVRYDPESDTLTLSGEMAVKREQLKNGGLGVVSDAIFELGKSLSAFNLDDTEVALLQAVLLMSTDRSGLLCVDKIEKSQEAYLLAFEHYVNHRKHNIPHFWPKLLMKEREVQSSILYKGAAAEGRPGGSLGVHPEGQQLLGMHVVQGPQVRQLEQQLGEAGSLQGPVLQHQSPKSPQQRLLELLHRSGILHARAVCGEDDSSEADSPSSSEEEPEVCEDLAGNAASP
human Retinoid X Receptor beta (RXRb), RXRB (gene 6257), sequence (P28702 whole entry, looked up, the tested form may be a part): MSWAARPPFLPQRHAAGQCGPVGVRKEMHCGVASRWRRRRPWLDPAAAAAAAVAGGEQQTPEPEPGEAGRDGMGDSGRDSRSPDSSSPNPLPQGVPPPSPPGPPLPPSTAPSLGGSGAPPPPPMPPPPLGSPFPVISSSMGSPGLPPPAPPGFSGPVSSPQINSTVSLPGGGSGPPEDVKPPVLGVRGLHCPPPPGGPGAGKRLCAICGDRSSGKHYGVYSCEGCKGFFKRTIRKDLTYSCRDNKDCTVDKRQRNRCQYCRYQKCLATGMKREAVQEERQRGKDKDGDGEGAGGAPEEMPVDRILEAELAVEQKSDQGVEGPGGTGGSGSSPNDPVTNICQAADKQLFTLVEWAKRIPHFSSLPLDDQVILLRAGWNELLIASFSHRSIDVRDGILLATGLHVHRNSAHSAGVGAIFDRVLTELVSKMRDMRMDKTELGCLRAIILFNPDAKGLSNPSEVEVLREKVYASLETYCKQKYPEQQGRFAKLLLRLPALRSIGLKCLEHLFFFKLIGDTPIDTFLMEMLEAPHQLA
human RAR-related Orphan Receptor gamma (RORg), RORC (gene 6097), sequence (P51449 whole entry, looked up, the tested form may be a part): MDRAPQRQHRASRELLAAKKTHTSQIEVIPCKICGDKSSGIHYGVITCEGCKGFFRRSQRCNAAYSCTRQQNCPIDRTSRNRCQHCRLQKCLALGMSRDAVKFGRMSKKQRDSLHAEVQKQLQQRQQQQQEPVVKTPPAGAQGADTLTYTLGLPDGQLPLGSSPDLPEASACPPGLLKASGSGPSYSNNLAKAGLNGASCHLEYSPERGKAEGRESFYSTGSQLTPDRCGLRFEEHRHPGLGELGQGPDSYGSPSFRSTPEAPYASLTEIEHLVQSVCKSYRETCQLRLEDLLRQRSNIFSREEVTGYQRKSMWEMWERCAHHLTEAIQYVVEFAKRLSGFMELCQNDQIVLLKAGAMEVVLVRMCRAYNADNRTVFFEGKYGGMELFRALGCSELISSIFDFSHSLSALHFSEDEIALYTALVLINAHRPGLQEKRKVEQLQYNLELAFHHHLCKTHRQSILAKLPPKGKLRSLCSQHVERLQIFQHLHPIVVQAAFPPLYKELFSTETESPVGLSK
Nuclear receptor subfamily 1 group I member 2 (Homo sapiens), sequence (O75469 whole entry, looked up, the tested form may be a part): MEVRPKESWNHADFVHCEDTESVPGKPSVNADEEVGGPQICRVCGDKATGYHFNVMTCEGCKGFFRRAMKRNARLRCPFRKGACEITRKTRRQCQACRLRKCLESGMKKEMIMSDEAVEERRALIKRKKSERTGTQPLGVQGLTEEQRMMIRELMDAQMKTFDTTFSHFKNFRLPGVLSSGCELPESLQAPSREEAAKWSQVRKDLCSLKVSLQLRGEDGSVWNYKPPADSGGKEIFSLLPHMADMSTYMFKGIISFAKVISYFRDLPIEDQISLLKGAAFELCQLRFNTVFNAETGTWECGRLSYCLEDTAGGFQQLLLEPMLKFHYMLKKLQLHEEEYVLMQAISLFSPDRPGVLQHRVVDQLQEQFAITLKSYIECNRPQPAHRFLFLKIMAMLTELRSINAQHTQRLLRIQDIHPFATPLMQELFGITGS
human RAR-related Orphan Receptor beta (RORb), RORB (gene 6096), sequence (Q92753 whole entry, looked up, the tested form may be a part): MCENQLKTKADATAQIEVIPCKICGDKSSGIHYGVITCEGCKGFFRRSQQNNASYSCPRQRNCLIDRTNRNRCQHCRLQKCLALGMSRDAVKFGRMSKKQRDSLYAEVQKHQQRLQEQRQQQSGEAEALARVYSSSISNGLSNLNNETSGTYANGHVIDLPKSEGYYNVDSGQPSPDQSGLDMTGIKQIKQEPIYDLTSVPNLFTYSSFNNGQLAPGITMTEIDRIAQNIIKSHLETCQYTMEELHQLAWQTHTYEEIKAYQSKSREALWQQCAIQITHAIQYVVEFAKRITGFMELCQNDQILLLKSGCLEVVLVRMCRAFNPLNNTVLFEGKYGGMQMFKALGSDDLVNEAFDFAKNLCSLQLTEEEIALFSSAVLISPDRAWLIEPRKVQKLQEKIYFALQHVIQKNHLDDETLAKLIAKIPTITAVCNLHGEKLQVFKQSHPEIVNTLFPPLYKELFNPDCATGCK
Retinoic acid receptor alpha (Homo sapiens), sequence (P10276 whole entry, looked up, the tested form may be a part): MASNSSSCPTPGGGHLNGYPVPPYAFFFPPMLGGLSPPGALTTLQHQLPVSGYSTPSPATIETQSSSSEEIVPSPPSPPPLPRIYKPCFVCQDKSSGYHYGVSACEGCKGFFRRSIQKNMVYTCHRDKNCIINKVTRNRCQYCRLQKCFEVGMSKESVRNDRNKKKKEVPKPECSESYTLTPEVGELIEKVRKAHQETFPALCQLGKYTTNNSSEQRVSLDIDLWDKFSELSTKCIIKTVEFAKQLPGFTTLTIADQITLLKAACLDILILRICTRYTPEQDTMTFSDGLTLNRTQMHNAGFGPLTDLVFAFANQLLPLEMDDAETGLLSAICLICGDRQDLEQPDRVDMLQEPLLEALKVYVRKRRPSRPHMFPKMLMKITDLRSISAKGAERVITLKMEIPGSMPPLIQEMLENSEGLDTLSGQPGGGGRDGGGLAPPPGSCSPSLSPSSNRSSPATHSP

Broadly, the AC50 is the concentration giving half of the maximal activity seen. Turning to `O=C(Nc1ccccc1-c1ccc(Cl)cc1)c1cccnc1Cl`, the outcome in assay [1], in [2], in assay [3], in assay [4], in assay [5] and in assay [7] was inactive. The compound was called inactive in assay [8], in assay [9], in assay [10], in assay [11], in [12] and in assay [13]. Moreover, the outcome in assay [14] and in [15] was inactive. Moreover, in [6], the AC50 is 10.9 µM (active).
With `CCC(C)n1c(=O)[nH]c(C)c(Br)c1=O` (stereo not drawn), the outcome in [1], in [2], in assay [16], in assay [4], in assay [5] and in [7] was inactive. In addition, the result in assay [8], in assay [9], in [10], in assay [11], in assay [12] and in assay [13] was inactive. The outcome in [14], in assay [17] and in assay [15] was inactive.
Consider `CO/N=C(/C1=NOCCO1)c1ccccc1Oc1ncnc(Oc2ccccc2Cl)c1F`, for which the result in [1], in [3], in assay [4], in assay [6], in [7] and in [9] was inactive. In addition, the compound was called inactive in [11], in assay [12] and in assay [14]. The AC50 was 27.8 µM (active) in [2], 17.4 µM (active) in assay [5] and 6.21 µM (active) in assay [13].
Consider `C=C(C)CN(CC)c1c([N+](=O)[O-])cc(C(F)(F)F)cc1[N+](=O)[O-]`, for which the outcome in assay [1], in [2], in assay [4], in [18], in assay [6] and in assay [20] was inactive. In addition, the compound was classed as inactive in assay [9], in [10], in [11], in [13], in [14] and in assay [15]. For the same compound, the AC50 in assay [19] was 30.2 µM (active); in [5], 33.4 µM (active); in assay [7], 13.6 µM (active).
As for `C=CCOC(=O)C(C)(C)OC(=O)c1cc(-n2c(=O)cc(C(F)(F)F)n(C)c2=O)ccc1Cl`, the result in assay [1], in assay [2], in assay [4], in assay [5], in assay [6] and in assay [7] was inactive. In addition, the compound was called inactive in assay [10], in assay [12], in [13], in assay [14] and in assay [15].
